According to PubChem BioAssay (NCI):
Compounds without any hit were thinned out: in the full panel of roughly 79,000, 15% have a hit. Values without a mark were called inactive. Activity calls are given as the source filed them. Cut-off read from the data, not from the text of the source: active = growth inhibition above about 70%; inactive = the rest.

How the values were obtained:
[1] = NCI Yeast Anticancer Drug Screen. Data for the rad50 strain (AID 155);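 note: 0% = growth of vehicle-only cultures of the same strain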; conditions: S. cerevisiae rad50 strain growth inhibition, hits give high values
Summary of the method: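 DNA repair mutant yeast, compound exposure, growth read-out; inhibition is taken relative to vehicle.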

[2] = NCI Yeast Anticancer Drug Screen. Data for the mec2-1 strain (AID 157); conditions: S. cerevisiae mec2-1 strain, hits give high values
Summary of the method: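 Readout is yeast growth inhibition, normalised to vehicle-treated controls, in the mec2-1 strain exposed to compound.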

[3] = NCI Yeast Anticancer Drug Screen. Data for the sgs1 mgt1 strain (AID 161);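 note: 0% = growth of cultures given vehicle only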; conditions: S. cerevisiae sgs1 mgt1 strain, hits give high values
Summary of the method: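 This yeast growth screen uses a strain with defined DNA-repair lesions; compound-treated growth is compared with vehicle-treated growth.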

[4] = NCI Yeast Anticancer Drug Screen. Data for the bub3 strain (AID 167); conditions: S. cerevisiae bub3 mutant strain, hits give high values
Summary of the method: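 In this screen, a yeast mutant lacking normal mitotic checkpoint function is challenged with compound. Relative growth versus vehicle gives the inhibition value.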

[5] = NCI Yeast Anticancer Drug Screen. Data for the mlh1 rad18 strain (AID 175); conditions: S. cerevisiae mlh1 rad18 strain growth inhibition, hits give high values
Summary of the method: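 Test agents were incubated with a yeast strain of defined genotype (DNA damage repair defect). Inhibition of growth was derived by comparison with vehicle-exposed cultures.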

[6] = NCI Yeast Anticancer Drug Screen. Data for the cln2 rad14 strain (AID 165);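 note: 0% = growth equal to vehicle treated cultures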; conditions: S. cerevisiae cln2 rad14 strain, hits give high values
Summary of the method: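 Relative to vehicle controls, growth inhibition of compound-treated cln2 rad14 yeast was recorded.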

[7] = at 5.0 µM (retest, dose inferred, filed as 0.5)
[8] = at 50.0 µM (retest, dose inferred, filed as 5.0)

Row | SMILES | growth inhibition [1, 7] | growth inhibition [1, 8] | growth inhibition ([1]; at 50.0 µM) | growth inhibition [2, 7] | growth inhibition [2, 8] | growth inhibition ([2]; at 50.0 µM) | growth inhibition [3, 7] | growth inhibition [3, 8] | growth inhibition ([3]; at 50.0 µM) | growth inhibition [4, 7] | growth inhibition [4, 8] | growth inhibition ([4]; at 50.0 µM) | growth inhibition [5, 7] | growth inhibition [5, 8] | growth inhibition ([5]; at 50.0 µM) | growth inhibition [6, 7] [%] | growth inhibition [6, 8] | growth inhibition ([6]; at 50.0 µM)
1 | O=C(CBr)Oc1ccc(-c2cccc(Br)c2)cc1 | 1% | 99% (active) | 99.7% (active) | 6% | 99% (active) | 99.5% (active) | 15% | 100% (active) | 99.6% (active) | -6% | 99% (active) | 99.6% (active) | 4% | 99% (active) | 99.2% (active) |  |  | 
2 | Cc1c(-c2ccccc2)ccnc1/C=N/NC(=S)Nc1ccccc1 | 1% | 39% | 89.2% (active) | 1% | 31% | 94% (active) |  |  |  | -2% | 49% | 95.7% (active) | -5% | 59% | 93.8% (active) | 1 | 23% | 92.1% (active)
3 | Cc1ccc(NC(=S)N(CCC#N)C2CCCCC2)cc1C | -12% | -10% | 21.9% | -22% | -21% | -7.55% | -6% | 10% | 10.3% | 7% | 7% | 1.85% | -27% | -28% | 14.6% | -2 | 3% | 0.5%
4 | CC(C)(CN1CCCCC1)C(/C=C/c1ccc(Cl)c(Cl)c1)=N\NC(=O)N/N=C(/C=C/c1ccc(Cl)c(Cl)c1)C(C)(C)CN1CCCCC1 | 42% | 98% (active) | 90.5% (active) | 29% | 99% (active) | 93.3% (active) |  |  |  | 39% | 67% | 91.8% (active) | 56% | 99% (active) | 90% (active) | 31 | 98% (active) | 91.2% (active)
5 | O=C(c1ccccc1)c1ccc2c(c1)CCCC2 | -4% | -14% | 76.5% (active) | -12% | -23% | 60.2% | -5% | -6% | 76.8% (active) | 2% | 49% | 69.7% | 0% | -29% | 71.4% (active) | -5 | -48% | 19.6%
6 | O=c1nc(NC(c2ccccc2)(c2ccccc2)c2ccccc2)ccn1CCNCCn1ccc(NC(c2ccccc2)(c2ccccc2)c2ccccc2)nc1=O | 82% (active) | 96% (active) | 87.6% (active) | 52% | 97% (active) | 89% (active) | 65% | 98% (active) | 91.5% (active) | 74% (active) | 98% (active) | 91% (active) | 90% (active) | 97% (active) | 90% (active) | 34 | 97% (active) | 89.2% (active)
7 | COc1ccc2sc3c(C)ccc(NCC4CCCN5CCCCC45)c3c(=O)c2c1 (stereo not given) | 42% | 81% (active) | 97.2% (active) | 12% | 88% (active) | 99.6% (active) | 32% | 76% (active) | 99.3% (active) | 21% | 92% (active) | 99.5% (active) | 27% | 81% (active) | 99.4% (active) |  |  | 
8 | CC(C)c1c(P(=O)(c2ccccc2)c2ccccc2)n(C)c2ccccc12 | 36% | 99% (active) | 83.4% (active) | -34% | 98% (active) | 89.5% (active) | -30% | 89% (active) | 77.8% (active) | -25% | 99% (active) | 84.7% (active) | -27% | 96% (active) | 79.6% (active) |  |  | 
9 | CN(C)C1CCC2C3CCC4=CC(=O)CCC4(C)C3CCC21C (stereo not given) | 2% | 28% | 77.1% (active) | 17% | 21% | 48% | 8% | 39% | 69.5% | 2% | -63% | 40% | 2% | 35% | 51.7% |  | 55% | 47.1%
10 | O=C(O)Cc1ccc2c3c(cccc13)CC2 | 44% | 90% (active) | 88.1% (active) | 12% | 94% (active) | 91.8% (active) | 20% | 78% (active) | 91.2% (active) | 16% | 86% (active) | 92.2% (active) | 27% | 91% (active) | 92.8% (active) | 23 | 77% (active) | 90.2% (active)
11 | NC(=O)N/N=C/c1ccc(Cl)s1 | 4% | 42% | 94.4% (active) | 4% | 21% | 59% | 2% | 31% | 88.8% (active) | 3% | 35% | 82.5% (active) | 1% | 31% | 89.2% (active) |  |  | 
12 | Cc1ccc2c(c1)CSCCO2 | 86% (active) | 99% (active) | 99.3% (active) | 87% (active) | 100% (active) | 99.7% (active) | 87% (active) | 99% (active) | 99.5% (active) | 90% (active) | 99% (active) | 99.5% (active) | 92% (active) | 99% (active) | 99.5% (active) | 50 | 100% (active) | 99.3% (active)
13 | O=S1(=O)c2ccccc2C(Br)C1Br (stereo not given) | 31% | 98% (active) | 99.2% (active) | 30% | 99% (active) | 99.5% (active) | 27% | 99% (active) | 58.4% | 25% | 98% (active) | 99.6% (active) | 56% | 99% (active) | 99.3% (active) | 22 | 99% (active) | 99% (active)
